Pf growth 48h: P. falciparum growth inhibition at 48 hours (one generation); P. falciparum luciferase growth in erythrocytes, 48 h; Potency, µM (top dose mostly 28.7 µM), for the others: at the top dose activity change, negative = inhibition, hits mostly inhibitors; actives 5.9% (n = 310,000); AID 504832; further: potency means the concentration at half of the fitted maximal effect; on the % scale 0 is the no-effect control and ±100 the full control effect
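Luciferase-expressing P. falciparum in infected erythrocytes (2% hematocrit, 0.1% parasitemia final) in RPMI 1640/0.5% Albumax were exposed to compound for 48 hours at 37 C, 5% CO2; growth read as luminescence.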
Pf growth 96h: inhibits malaria parasite growth, 96 h. P. falciparum luciferase reporter growth, 96 h. Potency, µM (highest dose often 28.7 µM), without a hit: at the top dose activity change, negative = inhibition, usual class: inhibitors. actives 6.9% (n = 320,000). AID 504834; further: potency means the concentration at half of the fitted maximal effect; on the % scale 0 is the no-effect control and ±100 the full control effect
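Parasite growth measured via integrated firefly luciferase reporter in P. falciparum. Infected erythrocytes at 2% hematocrit, 0.05% parasitemia final were treated 96 hours at 37 C under 5% CO2, and luminescence was read.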
NS1 inh: blocks influenza NS1 protein function; AID 2326; Potency, µM (top dose mostly 46.1 µM), inactives show top-dose activity, positive = more growth; actives 0.4% (n = 270,000); calls by dose curve; further: potency means the concentration at half of the fitted maximal effect; actives are rising curves; nearly all actives have a fitted effect of over 50% in size
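Recovery from NS1-induced slow growth read by OD600 in budding yeast switched to galactose assay medium (pH 6.0, -URA) at 1:100 dilution. Compound 23 nl per well; the matching strain lacking NS1 serves as control.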
Shiga toxin inh: Shiga toxin inhibition | AID 2315 | actives 9.2% (n = 290,000) | Vero cells, Shiga toxin protein synthesis inhibition reporter | inhibition, % at 38.7 µM; in the data active means inhibition mostly above about 28%, no sharp cut-off; inactive means mostly below about 43%; further: 0% is about no effect
CHX counter: counter-screen for Shiga toxin inhibitors: cycloheximide protein synthesis inhibition; cell reporter, cycloheximide protein synthesis inhibition counterscreen; max response, %; actives 12% (n = 300,000); in the data active means max response mostly above about 13%, no sharp cut-off; inactive means mostly below about 14%; further: read at 38.3 µM for the half of the compounds with a filed dose; 0% is about no effect
* hit, by the source's call; [ ] = another dose, or the depositor's remark. This is a sample that favours compounds with a hit; in the whole collection about 21% have one here. Unless noted, the call rests on the fitted dose curve; in most records, active means well fitted inhibition curve with a large enough effect; inconclusive means small, poorly fitted or top-dose-only effect, or another doubt; inactive means no such curve, though single readings can be large or run the other way.

Results for O=C(CN(C(=O)CCC(=O)Nc1nccs1)C1CCCC1)NCc1ccc2c(c1)OCO2 ?
Pf growth 48h: -1%; Pf growth 96h: 25%; Shiga toxin inh: -12; CHX counter: 3

Results for O=C(Cc1ccc(Br)cc1)NC1CCCCC1 ?
Pf growth 96h: 69%; NS1 inh: -10%; Shiga toxin inh: 20; CHX counter: 22*

How did CC(=O)c1ccc(NC(=O)CN2C(=O)CCC2=O)cc1 do in these assays?
Pf growth 48h: 1%; Pf growth 96h: 11%; NS1 inh: 5%; Shiga toxin inh: 19; CHX counter: 1

Results for CN(C(=O)COC(=O)c1ccc(Cl)cc1N)C1CCS(=O)(=O)C1 (centres undefined) ?
Pf growth 48h: 7%; NS1 inh: 1%; Shiga toxin inh: -8; CHX counter: -1

What do the screens show for `CN1C(=O)[C@@H]2[C@@H]3C[C@@H]([C@H]4ON=C(c5ccc(Cl)cc5)[C@@H]34)[C@@H]2C1=O`?
Pf growth 48h: 5%; Pf growth 96h: -16%; NS1 inh: 7%; Shiga toxin inh: -11; CHX counter: -3

Results for O=C(CSc1n[nH]c(-c2cccnc2)n1)Nc1ccccc1 ?
Pf growth 48h: -21%; Pf growth 96h: inconclusive; NS1 inh: -2%; Shiga toxin inh: 15; CHX counter: -1

How did CCOc1ccc(NC(=O)CSc2nnc(NC(=O)C3CC3)s2)cc1 do in these assays?
Pf growth 48h: 17%; Pf growth 96h: 1%; NS1 inh: -7%; Shiga toxin inh: -8; CHX counter: -1

What do the screens show for `COC(=O)c1ccc(N=NN2CCCCC2)cc1`?
Pf growth 48h: 148%; Pf growth 96h: -15%; NS1 inh: -13%; Shiga toxin inh: 127*; CHX counter: 38*

Results for COc1cnc(-c2ccccn2)nc1N(C)c1ccccc1 ?
Pf growth 48h: 0.93µM*; Pf growth 96h: 0.93µM*; NS1 inh: -64%; Shiga toxin inh: 66*; CHX counter: 48*

How did O=C(CCCCCBr)N1CCC(CC2CC(c3ccc(Cl)cc3)=NO2)(C(=O)NCC2CCCCC2)CC1 (centres undefined) do in these assays?
Pf growth 48h: inconclusive; Pf growth 96h: 3.3µM*; NS1 inh: 11%; Shiga toxin inh: -9; CHX counter: -1

How did CC(=O)Oc1ccc2c(C)c(CC(=O)N3CCN(C(=O)C4COc5ccccc5O4)CC3)c(=O)oc2c1C (centres undefined) do in these assays?
Pf growth 48h: 12µM*; Pf growth 96h: inconclusive; NS1 inh: -20%; Shiga toxin inh: -6; CHX counter: 10

How did Cc1ccccc1NC(=O)c1ccc2ccccc2c1 do in these assays?
Pf growth 48h: -25%; Pf growth 96h: 0%; NS1 inh: -16%; Shiga toxin inh: 92*; CHX counter: 30*

How did COc1ccc(C(=O)NC(=S)NNC(=O)Cc2cccs2)cc1 do in these assays?
Pf growth 48h: 35%; Pf growth 96h: 54%; NS1 inh: -133%; Shiga toxin inh: 55*; CHX counter: 18*

How did CCCCc1ccc(NC(=O)CN2NS(=O)(=O)c3ccccc3C2=O)cc1 do in these assays?
Pf growth 48h: 10%; NS1 inh: -8%; Shiga toxin inh: -20; CHX counter: -2

How did Cc1ccc(-c2cc(C(=O)OCC(=O)N(C)C3CCS(=O)(=O)C3)c3ccccc3n2)c(C)c1 (centres undefined) do in these assays?
Pf growth 48h: 20%; Pf growth 96h: 7%; Shiga toxin inh: 7; CHX counter: 9

What do the screens show for `COc1ccccc1OCCC(=O)OCCN1C(=O)c2ccccc2C1=O`?
Pf growth 96h: 4%[5.75 µM]; NS1 inh: -22%; Shiga toxin inh: -4; CHX counter: -4

What do the screens show for `CCCCNC(=O)C1CCCN1C(=O)Nc1cccc(OC)c1` (centres undefined)?
Pf growth 48h: 8%; Pf growth 96h: 112%; NS1 inh: inconclusive; Shiga toxin inh: 6; CHX counter: 3

Results for CC1CC(NC(=O)CC#N)CC(C)(C)C1 (centres undefined) ?
Pf growth 48h: 45%; Pf growth 96h: 99%; NS1 inh: 0%; Shiga toxin inh: 3; CHX counter: -2

Results for O=C(N/N=C/c1ccccn1)c1cc(-c2cccc3ccccc23)n[nH]1 ?
Pf growth 48h: 28%; Pf growth 96h: 10%; NS1 inh: 8%; Shiga toxin inh: -24; CHX counter: 13*

How did N#CCC(=O)N/N=C/c1ccc(Sc2nc3ccccc3s2)o1 do in these assays?
Pf growth 48h: 3%; Pf growth 96h: 78%; NS1 inh: 6%; Shiga toxin inh: -13; CHX counter: 3

High-throughput results (PubChem BioAssay)
